# Laboratory results: ChEMBL document CHEMBL3988442, “University of Dundee, Small-Polar-MMV Screening Library” (2021)
# About 1,200 (3.2%) of roughly 38,000 compounds showed an effect of 50% or more. The median lay at about -58%. The list comes from a sample in which strong results are over-represented; it also holds similar structures and randomly drawn compounds.
# Tested on: Plasmodium falciparum
# Assay: Calibr Malaria Delayed Death Assay SOP
# Type: functional, organism-based
# Design: scale not given: in the data most compounds retested in dose-response had high values
# Settings: concentration 4.99e-06 (unit not given; other assays of the set use mol/L)
row,Compound,Percent Effect [%]
1,Cc1cc(=O)n2nc(Oc3cc(Cl)cc(Cl)c3)sc2n1,-6.381
2,O=C(c1occc1CN1C(=O)Cc2ccccc21)N1CC(O)C1,-91.69
3,Cc1nc(CNC(=O)NC(C)c2ccc3c(c2)OCCO3)cs1 (stereo not given),-69.15
4,CN(C)CCNC(=O)c1ccn(-c2ccc3ccccn23)n1.O=C(O)C(F)(F)F,83.48
5,Cc1c(CN2C[C@H](O)[C@@H](N3CCOCC3)C2)[nH]c2ccc(F)cc12,-95.14
6,COc1cc(OC)c(C2CC(=O)Oc3cc(C)[nH]c(=O)c32)c(OC)c1 (stereo not given),-23.56
7,CCS(=O)(=O)c1cccc(C(=O)Nc2cccc3c2C(=O)N(C)C3=O)c1,-74.2
8,Cc1ccc(CN2CCCn3c(nc(Cn4ccnc4)cc3=O)C2)s1,-9.733
9,Cn1ncc(C(=O)O)c1C(=O)Nc1nc2ccccc2s1,-36.51
10,CC(C)C(CNCc1cccc2c1OCO2)N1CCOCC1 (stereo not given),75.82
11,Cn1ccc(CN2CCC(c3ccccc3)CC2)cc1=O,20.97
12,Cc1cc(C)c2[nH]c(C(=O)NCCN3CCCC3=O)c(C)c2c1,-119.1
13,CN(C)S(=O)(=O)N1CCCC(c2cccc(Cc3ccc(Cl)cc3)n2)C1 (stereo not given),-15.18
14,O=C(O)C(F)(F)F.O=C1C[C@H]2[C@@H](CCN2C(=O)c2ccoc2)N1CCN1CCOCC1,-16.54
15,CCN1CCCC1CN(CCN(C)C)S(=O)(=O)c1ccc(C#N)cc1 (stereo not given),58.03
16,Cl.NC(=O)N1CC2(CCNCC2)c2cc(Cl)ccc21,-64.91
17,COCC1CC2(CCN(C(=O)c3ccco3)CC2)CN1C(C)C.O=C(O)C(F)(F)F (stereo not given),24.38
18,CCN1CC2(CC1=O)CN(Cc1ccoc1)CCN(C(=O)C(C)C)C2 (stereo not given),-77.86
19,O=C(NCc1nnnn1-c1ccccc1)c1ccc(C2CCCO2)s1 (stereo not given),-146
20,CC(C)[C@H]1CN(C2Cc3ccccc3C2)C[C@@H]1NS(=O)(=O)N(C)C,61.34
21,Cc1c(C(=O)NCC2CCN(C)C2)n(C)c2c(C)cccc12 (stereo not given),8.044
22,Fc1cccnc1Oc1cc(F)c(CN2CCCC2)c(F)c1,13.36
23,Cc1cnc(C(=O)N2CC[C@@H]3CN(c4ncccn4)CCO[C@@H]3C2)cn1,-80.08
24,CS(=O)(=O)NC1CCCN(Cc2ccc(OCc3ccccn3)cc2)C1 (stereo not given),-34.46
25,Cc1cc(C(N)=O)c(N2C[C@@H](C)[C@@](C)(O)C2)nc1C,-47.89
26,C=C(C)COc1cccc(CNCCc2c[nH]cn2)c1,26.04
27,COc1cccc(CN2CCCCC2CN2CCOCC2)c1F (stereo not given),2.016
28,Cc1nc(CNC(=O)NC2CCN(c3ncccn3)CC2)cs1,-218.9
29,O=C(O)C(F)(F)F.O=C(O)C(F)(F)F.c1cc2c(cc1CN1CC[C@H]3CO[C@H](CN4CCCC4)[C@H]3C1)OCO2,77.9
30,O=C(O)C(F)(F)F.c1cnc(N2C[C@@H]3COC[C@]3(COCC3CCCC3)C2)nc1,-62.66
